According to the supplement of paper PMC10981050:
Several values for one entry are separate records, joined by “and”; a condition that tells them apart may be missing. Equal entries are not always repeated. Structures can show the parent of a compound that is named as a salt.

Columns and labels:
Test in all cases: cell viability relative to vehicle control; higher = less cytotoxic
Conditions in all cases: 10 µM
K562 = test system: K562
Method in brief: (§1)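 After removal of identity-inconsistent compounds, the Selleck bioactive, kinase and epigenetic probe libraries were screened on CRISPR-edited mutant clones and isogenic wild-type clones of four leukaemia lines. Plates were 384-well, each well holding 2000 cells in 50 µL medium and receiving a single 10 µM acoustically dispensed dose. CellTiter-Glo luminescence was read 48 h later, after the supernatant was taken off. Genedata Screener was used to express viability as percent of the on-plate vehicle control.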

MARIMO = test system: MARIMO
Method in brief: as §1

MOLM14 = test system: MOLM14
Method in brief: as §1

OCI-AML2 = test system: OCI-AML2
Method in brief: as §1

| SMILES | cell viability (K562; SRSF2 genotype: SRSF2 P95H/wt) | cell viability (K562; SRSF2 genotype: SRSF2 wt/wt) | cell viability (MARIMO; SRSF2 genotype: SRSF2 P95H/wt) | cell viability (MARIMO; SRSF2 genotype: SRSF2 wt/wt) | cell viability (MOLM14; SRSF2 genotype: SRSF2 P95H/wt) | cell viability (MOLM14; SRSF2 genotype: SRSF2 wt/wt) | cell viability (OCI-AML2; SRSF2 genotype: P95H/wt) | cell viability (OCI-AML2; SRSF2 genotype: wt/wt) |
| --- | --- | --- | --- | --- | --- | --- | --- | --- |
| C[C@H](CCC(=O)NCCS(=O)(=O)O)[C@H]1CC[C@H]2[C@@H]3[C@H](O)C[C@@H]4C[C@H](O)CC[C@]4(C)[C@H]3C[C@H](O)[C@]12C [Taurocholic acid sodium salt hydrate] | 110% and 102% | 107% | 107% | 108% | 103% | 111% | 106% | 107% |
| CC(C)=CCC[C@@H](C)CC=O [Citronellal] | 104% and 96.5% | 112% | 96.2% | 102% | 103% | 106% | 105% | 114% |
| CC(C)(C)c1ccc(S(=O)(=O)NCc2ccc(C(=O)Nc3cccnc3)cc2)cc1 | 31.8% and 20.2% | 26.6% | 20.9% | 32.5% | 9.88% | 1.9% | 5.52% | 5.41% |
| Nc1ncn([C@H]2C[C@H](O)[C@@H](CO)O2)c(=O)n1 [Decitabine] | 77.9% and 88.9% | 80.9% | 69.5% | 73.8% | 47.4% | 39.7% | 54.4% | 58.2% |
| COc1cc2c3cc1Oc1c(OC)c(OC)cc4c1[C@@H](Cc1ccc(O)c(c1)Oc1ccc(cc1)C[C@@H]3N(C)CC2)N(C)CC4 [Berbamine] | 62.8% and 49.4% | 57.5% | 72.7% | 67.2% | 72.8% | 67.6% | 39.3% | 54.9% |
| CN(C)C(=O)COC(=O)Cc1ccc(OC(=O)c2ccc(NC(=N)N)cc2)cc1 [Camostat Mesilate (FOY-305)] | 100% and 101% | 96.3% | 108% | 98.4% | 106% | 98.8% | 100% | 99.6% |
| O=C(O)c1ccc2c3c1cccc3c(=O)n1c3ccccc3nc21 | 104% and 102% | 102% | 107% | 106% | 96.6% | 99.9% | 104% | 97.5% |
| CCCN(CCc1cccs1)[C@H]1CCc2c(O)cccc2C1 [Rotigotine] | 99.3% and 105% | 104% | 89.7% | 105% | 93.8% | 101% | 107% | 92.3% |
| CNC(=O)c1ccc(N2C(=S)N(c3ccc(C#N)c(C(F)(F)F)c3)C(=O)C2(C)C)cc1F [MDV3100 (Enzalutamide)] | 84.9% and 91.7% | 89.2% | 90.4% | 89.1% | 89.2% | 90.3% | 83.3% | 80.3% |
| C=CC(=O)Nc1cccc(Oc2nc(Nc3ccc(N4CCN(C)CC4)cc3)ncc2Cl)c1 | 19.3% and 33.1% | 34.2% | 29.4% | 18.8% | -0.04% | -0.03% | 0.39% | 5.07% |
| c1ccc(-c2ccc(C(c3ccccc3)n3ccnc3)cc2)cc1 (stereo not drawn) [Bifonazole] | 82.3% and 83.9% | 79.7% | 81.4% | 87.7% | 84.5% | 94.2% | 83.9% | 82.7% |
| CC(C)N(CCCNC(=O)Nc1ccc(C(C)(C)C)cc1)C[C@H]1O[C@@H](n2ccc3c(N)ncnc32)[C@H](O)[C@@H]1O | 94.6% and 92.6% | 86.1% | 89.3% | 96.9% | 95.5% | 92% | 84.3% | 89.6% |
| CC(=O)Oc1ccc2c(c1)Oc1cc(OC(C)=O)ccc1C21OC(=O)c2cc(C(=O)ON3C(=O)CCC3=O)ccc21.CC(=O)Oc1ccc2c(c1)Oc1cc(OC(C)=O)ccc1C21OC(=O)c2ccc(C(=O)ON3C(=O)CCC3=O)cc21 | 90.8% and 93.8% | 99.6% | 98.1% | 77.4% | 92.8% | 63.6% | 75.5% | 77.9% |
| O=C(/C=C/c1cccc(S(=O)(=O)Nc2ccccc2)c1)NO [Belinostat (PXD101)] | 1.83% and 15.8% | 5.17% | 8.17% | 13.7% | 0.86% | 0.57% | 2.66% | 4.34% |
| O=C(c1ccc(C(=O)N2CCC(N3CCCC3)CC2)c(Nc2ccccc2)c1)N1CCC(N2CCCC2)CC1 | 94.7% and 87.5% | 84.1% | 81.1% | 92.7% | 89% | 89.4% | 93.8% | 89.4% |
| Nc1nc(Cl)nc2c1ncn2[C@@H]1O[C@H](CO)[C@@H](O)[C@@H]1F [Clofarabine] | 96.7% and 113% | 105% | 11.5% | 8.77% | 2.95% | 0.83% | 5.47% | 4.64% |
| COc1ccc(C2=N[C@@H](c3ccc(Cl)cc3)[C@@H](c3ccc(Cl)cc3)N2C(=O)N2CCNC(=O)C2)c(OC(C)C)c1 [Nutlin-3] | 91.4% and 99.4% | 89.2% | 87.4% | 93.3% | 0.14% | 1.06% | 9.37% | 32.1% |
| Cc1oncc1C(=O)Nc1ccc(C(F)(F)F)cc1 [Leflunomide] | 93.4% and 96.5% | 86.8% | 94.9% | 90.1% | 102% | 98.3% | 80.3% | 85.1% |
| CN1CCN(Cc2ccc(Nc3ncc(Cl)c(Nc4ccccc4S(=O)(=O)N(C)C)n3)cc2)CC1 | 42.8% and 43% | 47.6% | 30.3% | 4.7% | 11.3% | 0.64% | 2.24% | 10.3% |
| COc1ccc(-c2ccc3cc(C(=O)O)ccc3c2)cc1C12CC3CC(CC(C3)C1)C2 [Adapalene] | 93.7% and 97.8% | 88.2% | 45.3% | 26.6% | 56.9% | 23.9% | 31.2% | 38.6% |
| CCOC(=O)Nc1ccc(NCc2ccc(F)cc2)nc1N [Flupirtine maleate] | 101% and 104% | 104% | 91.5% | 105% | 101% | 103% | 100% | 110% |

| SMILES | cell viability (K562; SRSF2 genotype: SRSF2 P95H/wt) | cell viability (K562; SRSF2 genotype: SRSF2 wt/wt) | cell viability (MARIMO; SRSF2 genotype: SRSF2 P95H/wt) | cell viability (MARIMO; SRSF2 genotype: SRSF2 wt/wt) | cell viability (MOLM14; SRSF2 genotype: SRSF2 P95H/wt) | cell viability (MOLM14; SRSF2 genotype: SRSF2 wt/wt) | cell viability (OCI-AML2; SRSF2 genotype: P95H/wt) | cell viability (OCI-AML2; SRSF2 genotype: wt/wt) |
| --- | --- | --- | --- | --- | --- | --- | --- | --- |
| C=C(CCC=C(C)C)[C@H]1CC[C@]2(C)[C@@H]1[C@H](O)C[C@@H]1[C@@]3(C)CC[C@H](O[C@@H]4O[C@H](CO)[C@@H](O)[C@H](O)[C@H]4O[C@@H]4O[C@H](CO)[C@@H](O)[C@H](O)[C@H]4O)C(C)(C)[C@@H]3CC[C@]12C [Ginsenoside Rk1] | 107% and 97.8% | 107% | 105% | 104% | 108% | 104% | 100% | 104% |
| CC(C)Oc1ccc2c(=O)c(-c3ccccc3)coc2c1 [Ipriflavone] | 88.2% and 88.5% | 94% | 85.2% | 88.1% | 110% | 113% | 71.6% | 75.8% |
| C[n+]1cc2c3c(ccc2c2ccc4cc5c(cc4c21)OCO5)OCO3 [Sanguinarine chloride] | 0.68% and 0.46% | 0.74% | 0.3% | 0.38% | 0.25% | 0.34% | 0.31% | 0.29% |
| CS(=O)(=O)Nc1ccc([N+](=O)[O-])cc1OC1CCCCC1 | 99.4% and 103% | 97% | 102% | 95.3% | 94.4% | 98.8% | 107% | 101% |
| O=c1[nH]c(=O)n(C2CCCO2)cc1F (stereo not drawn) | 107% and 105% | 103% | 96.4% | 108% | 99.7% | 104% | 93.9% | 105% |
| Cc1cccc(Nc2cc(Cl)nc(SCC(=O)O)n2)c1C | 95.6% and 95.5% | 97.2% | 98.9% | 99.9% | 95.9% | 98.5% | 90.3% | 94.4% |
| Oc1cc(O)c2c(c1)OC(c1ccc(O)c(O)c1)C(O)C2 (single isomer, unassigned; (+)) [(+)-Catechin hydrate] | 103% and 94.1% | 103% | 106% | 103% | 104% | 104% | 104% | 108% |
| CC#C[C@]1(O)CC[C@H]2[C@@H]3CCC4=CC(=O)CCC4=C3[C@@H](c3ccc(N(C)C)cc3)C[C@@]21C [Mifepristone (Mifeprex)] | 84.3% and 91.5% | 86.8% | 86.7% | 90.7% | 79.7% | 89.6% | 104% | 92.6% |
| C/C(=C\C(=O)OCCCCCCCCC(=O)O)C[C@@H]1OC[C@H](C[C@@H]2O[C@H]2[C@@H](C)[C@H](C)O)[C@@H](O)[C@H]1O [Mupirocin calcium] | 90.7% and 86.2% | 87.5% | 84.3% | 97.9% | 94.2% | 93.4% | 97.3% | 93.5% |
| CC(C)(C)C1CCC(CC2=C(O)c3ccccc3C(=O)C2=O)CC1 (stereo not drawn) [Buparvaquone] | 76.6% and 81.5% | 77% | 84.1% | 101% | 63.2% | 42.9% | 80.4% | 75.3% |
| CCC(C)C1OC2(CCC1C)CC1CC(CC=C(C)C(OC3CC(OC)C(OC4CC(OC)C(O)C(C)O4)C(C)O3)C(C)C=CC=C3COC4C(O)C(C)=CC(C(=O)O1)C34O)O2 (stereo not drawn) [Ivermectin] | 24.6% and 35% | 26.9% | 25.9% | 22.9% | 21.3% | 18.4% | 4.65% | 7.41% |
| COCC(=O)Nc1cc(Sc2ccccc2)ccc1N=C(NC(=O)OC)NC(=O)OC [Febantel] | 98.1% and 91.8% | 97.1% | 98.9% | 107% | 97.9% | 110% | 98.3% | 102% |
| CCC(=O)Nc1cccc(Oc2nc(Nc3ccc(N4CCN(C)CC4)cc3OC)ncc2Cl)c1 | 90.9% and 97.3% | 90.6% | 70.3% | 68.3% | 39.9% | 40.7% | 61.2% | 59.2% |
| C[C@@H]1O[C@@H](O[C@@H]2[C@@H](O)[C@H](OCCc3ccc(O)c(O)c3)O[C@H](COC(=O)/C=C/c3ccc(O)c(O)c3)[C@H]2O)[C@H](O)[C@H](O)[C@H]1O [Isoacteoside] | 101% and 104% | 91.6% | 99% | 103% | 94.9% | 101% | 100% | 106% |
| COc1ccc(-c2nc3cc(C4=NNC(=O)CC4C)ccc3[nH]2)cc1 (stereo not drawn) [Pimobendan (Vetmedin)] | 59.4% and 65.2% | 68.4% | 65.5% | 57.5% | 68% | 83.6% | 89.3% | 84.4% |
| O=C(c1cccc(Cl)c1F)N1CCN(Cc2cccc(Nc3nccs3)n2)CC1 | 44.2% and 57.2% | 56.6% | 87.8% | 91.5% | 54.9% | 71.4% | 35.6% | 44.1% |
| Nc1ncnc2c1ncn2[C@@H]1O[C@H](CO)C[C@H]1O [Cordycepin] | 94.3% and 102% | 89.3% | 90.4% | 99% | 102% | 102% | 94.1% | 112% |
| Cc1c(C(C)C)c(=O)n(-c2ccccc2)n1C [Propyphenazone (4-Isopropylantipyrine)] | 101% and 105% | 97.5% | 94% | 105% | 94.3% | 101% | 86.9% | 97.4% |
| CN(C)CCC(c1ccc(Cl)cc1)c1ccccn1 (stereo not drawn) [Chlorpheniramine Maleate] | 100% and 106% | 98.2% | 91.4% | 105% | 94.7% | 101% | 99.4% | 99.1% |
| COc1cc2oc(-c3ccc(O)cc3)cc(=O)c2c(O)c1[C@@H]1O[C@H](CO)[C@@H](O)[C@H](O)[C@H]1O[C@@H]1O[C@H](CO)[C@@H](O)[C@H](O)[C@H]1O [Spinosin] | 106% | 104% | 106% | 101% | 106% | 104% | 99.2% | 100% |
